In the library only some 10% were active in any assay of this set; here they are far more common.
GLS inh – blocks human kidney-isoform glutaminase activity; GLS enzymatic activity, qHTS titration; Potency, µM (titrated, usually from 45.5 µM), for the others: top-dose activity change, negative = inhibition, most hits filed as inhibitors; 0.21% of 410,000 active; O94925; further: on the % scale 0 is the no-effect control and ±100 the full control effect
Target sequence (O94925 whole entry, looked up, canonical isoform): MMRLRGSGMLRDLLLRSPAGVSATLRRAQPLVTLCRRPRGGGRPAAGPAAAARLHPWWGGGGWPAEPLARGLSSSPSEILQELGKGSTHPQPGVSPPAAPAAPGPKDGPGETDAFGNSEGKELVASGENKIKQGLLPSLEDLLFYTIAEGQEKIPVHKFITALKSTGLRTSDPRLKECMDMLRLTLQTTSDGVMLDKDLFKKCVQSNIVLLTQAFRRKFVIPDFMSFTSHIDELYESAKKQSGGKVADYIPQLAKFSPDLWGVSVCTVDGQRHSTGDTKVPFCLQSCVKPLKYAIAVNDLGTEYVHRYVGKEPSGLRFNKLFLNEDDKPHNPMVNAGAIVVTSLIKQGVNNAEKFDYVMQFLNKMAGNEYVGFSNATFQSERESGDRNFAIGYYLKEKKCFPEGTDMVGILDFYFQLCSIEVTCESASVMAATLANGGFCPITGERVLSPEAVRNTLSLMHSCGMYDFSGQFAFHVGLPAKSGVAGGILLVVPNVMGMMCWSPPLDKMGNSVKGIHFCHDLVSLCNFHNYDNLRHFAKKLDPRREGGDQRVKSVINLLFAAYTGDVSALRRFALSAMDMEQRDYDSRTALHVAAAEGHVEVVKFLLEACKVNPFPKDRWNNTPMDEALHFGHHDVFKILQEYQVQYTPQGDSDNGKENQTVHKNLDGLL
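Two-point fluorescence kinetic (t0, 30 min RT) for hKGA; glutamate detected via glutamate oxidase–HRP–Amplex Red. Substrate: 1 mM L-glutamine solution; buffer 45 mM KH2PO4, pH 8.2.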
JMJD2A Tudor inh – blocks the human JMJD2A Tudor domain; O75164; AlphaScreen JMJD2A-Tudor / H3K4me3 peptide binding; Potency, µM (highest dose often 114 µM), without a hit: at the top dose activity change, negative = inhibition, hits mostly inhibitors; 4.4% of 390,000 active; AID 504339; further: on the % scale 0 is the no-effect control and ±100 the full control effect; nearly all actives have a fitted effect of over 50% in size
G9a inh – blocks human histone lysine methyltransferase G9a | G9a H3K9 monomethylation, AlphaScreen, 2 h | 8.8% of 350,000 active | Q96KQ7 | Potency, µM (top dose mostly 102 µM), for the others: top-dose activity, negative = inhibition, usual class: inhibitors; further: on the % scale 0 is the no-effect control and ±100 the full control effect; nearly all actives have a fitted effect of over 75% in size
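G9a (20 nM) preincubated 15 min RT with compounds, then 500 nM biotinylated H3K9 peptide and 20 uM SAM added; 2 h RT reaction. Monomethyl-H3K9 product detected by AlphaScreen with anti-H3K9me1 antibody, streptavidin donor and anti-rabbit IgG acceptor beads.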
HP1b binding inh – blocks HP1-beta chromodomain binding to methylated histone tails | Potency, µM (doses to about 114 µM), inactives show top-dose activity change, negative = inhibition, hits mostly inhibitors | 0.56% of 390,000 active | AlphaScreen HP1-beta / biotin-H3K9me3 peptide binding | AID 540317; further: nearly all actives have a fitted effect of over 70% in size
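AlphaScreen: HP1-beta (50 nM) preformed 30 min with biotin-H3(1-18)K9me3 peptide (50 nM) in PBS pH 7.4, 0.01% Tween-20. Compound added for 30 min at RT, then streptavidin donor/nickel chelate acceptor beads (10 ug/mL) for 30 min.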
BAZ2B inh – inhibitors of human BAZ2B bromodomain. Q9UIF8. 4.4% of 360,000 active. AlphaScreen BAZ2B-H3K14Ac peptide displacement. Potency, µM (series often up to 114 µM), without a hit: at the highest dose activity change, negative = inhibition, hits mostly inhibitors; further: on the % scale 0 is the no-effect control and ±100 the full control effect; nearly all actives have a fitted effect of over 60% in size
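AlphaScreen displacement of biotin-H3(5-23)K14Ac peptide (50 nM final) from BAZ2B (50 nM final) in PBS pH 7.4, 0.01% Tween-20; complex preformed 30 min RT, then compounds (top 110 uM) 30 min RT, beads 20 min dark.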
Numbers without * were called inactive; ? = inconclusive; . = not tested or not shown; [ ] = another dose, or the depositor's remark. The call rests on the fitted dose curve; in most records, active means well fitted curve in the direction sought with a large enough effect; inconclusive means small, poorly fitted or top-dose-only effect, or another doubt; inactive means no such curve, though single readings can be large; an effect the other way counts as inactive or inconclusive. Potency means the concentration at half of the fitted maximal effect.

SMILES	GLS inh	JMJD2A Tudor inh	G9a inh	HP1b binding inh	BAZ2B inh
NC(=O)CSc1nc2scc(-c3ccco3)c2c(=O)n1-c1ccccc1	-10.2%	44.7µM*	?	?	?
COc1ccc(NC(=O)c2c(C)oc3ccc(O)c(CN4CCN(Cc5ccccc5)CC4)c23)cc1Cl	4.1%	?	?	-9.1%	-36.3%
O=C1CC(N2CCN(c3ccccc3Cl)CC2)C(=O)N1c1ccc(F)cc1 (configuration not stated)	4.4%	-12.2%	50.1µM*	15.7%	-2.9%
COc1ccc(-c2nc(CS(=O)CC(=O)NCc3ccccc3Cl)c(C)o2)cc1OC (configuration not stated)	0.1%	-7.4%	-30.0%[59 µM]	23.2%	-22.2%
COc1ccc(CCC(=O)Nc2nc(-c3ccncc3)cs2)cc1	.	.	8.91µM*	.	-6.6%
CC(=O)N1CCN(c2ccc(NCc3cccs3)cc2)CC1	27.7%	-19.8%[11.4 µM]	6.31µM*	-32.5%	?
S=c1[nH]nc(-c2ccncc2)n1/N=C/c1cn(-c2ccccc2)nc1-c1ccc(Cl)cc1	-11.5%	-34.9%	-11.6%	12.2%	-4.4%
COc1ccc(C)cc1S(=O)(=O)NCC(c1cccnc1)N1CCc2ccccc2C1 (configuration not stated)	5.4%	-32.3%	?	26.1%	?
O=S(=O)(NCC(c1ccco1)N1CCc2ccccc21)c1ccccc1 (configuration not stated)	?	?	44.7µM*	?	39.8µM*
COc1ccc(NC(=O)CSc2nc3ncccc3[nH]2)cc1OC	.	-3.2%	4.9%[59 µM]	43.2%	3.1%
S=c1[nH]nc(-c2ccncc2)n1/N=C/c1ccccc1	-2.1%	7.94µM*	1.26µM*	10.7%	-6.7%
O=C(c1ccc(Cl)cc1[N+](=O)[O-])N(Cc1ccccc1)Cc1ccccc1	.	.	79.4µM*	.	?
CC(C)c1ccc(S(=O)(=O)NCc2nc3cccnc3n2Cc2ccc(F)cc2)cc1	7.4%	7.1%	6.8%[59 µM]	23.0%[57 µM]	-0.8%
CC(C)NC(=O)C1(C)Cc2c(-c3ccc(N(C)C)cc3)ccnc2O1 (configuration not stated)	30.8%	.	.	.	.
Cc1cccc(N2CCN(C(c3ccc(F)cc3)c3nnc(-c4ccccc4)o3)CC2)c1C (configuration not stated)	-2.4%	?	?	4.5%	50.1µM*
CCC(C(=O)NCCc1ccccc1)n1nc(C)c2sc3ccccc3c2c1=O (configuration not stated)	0.1%	-11.9%	-5.1%[59 µM]	18.5%	3.5%
CC(=O)N1CCc2cc(CNC(=O)Cc3ccc(F)cc3)ccc21	-2.1%	-22.7%	10.4%[59 µM]	5.8%	-10.8%
CCOC(=O)c1cccnc1SCC(=O)Nc1ccc(C)cc1C	8.5%	0.6%	12.8%[59 µM]	-1.1%	4.3%
O=C(OCC(=O)N1N=C(c2ccc(Cl)cc2)CC1c1ccco1)c1cccnc1 (configuration not stated)	-6.9%	35.5µM*	.	?	.
CC(=O)Nc1cccc(-c2cnc(N)c(C(=O)c3cccnc3)n2)c1	1.6%	-20.9%	.	36.6%	.
CC1CC(C)(C)Nc2ccc(OC(=O)c3ccco3)cc21 (configuration not stated)	?	?	44.7µM*	-9.3%	?
COC(=O)c1cc(NC(=O)c2ccccc2)c(=O)oc1C	11.9%	-2.3%	44.7µM*	-13.8%	-0.8%
O=C(O)C1C2C=CC(C2)C1C(=O)Nc1ccc2c(c1)OCCO2 (configuration not stated)	1.9%	-10.7%[57.1 µM]	-2.4%	56.2%	8.2%
C=C1c2ccccc2NC(=S)N1Cc1ccc2c(c1)OCO2	0.4%	-9.0%[11.4 µM]	31.6µM*	24.1%	-32.3%
C=CCn1c(O)c(N=Nc2ccccc2C)c2ccccc21	-7.6%	?	3.98µM*	?	-37.0%
SMILES	GLS inh	JMJD2A Tudor inh	G9a inh	HP1b binding inh	BAZ2B inh
CCCCCC(CC(=O)NO)C(=O)NC(C(=O)N1CCCC1CO)C(C)C (configuration not stated)	16.1%	-11.5%	?	17.9%	2.2%
COc1cc2c(=O)c(C(=O)c3ccc(F)cc3)cn(Cc3cccc(F)c3)c2cc1OC	1.4%	-15.2%	9.4%[59 µM]	22.8%	-24.2%
CCOC(=O)/C(=N\Nc1cc(Cl)ccc1Cl)N1CCN(CC)CC1	13.3%	-30.1%	?	2.3%	-36.2%
COC(=O)c1ccc(NC(=O)c2c(NCc3ccc(C)o3)sc3c2CCCC3)cc1	-2.7%	?	?	-11.3%	-28.8%
O=C(Nc1nnc(C2=COCCO2)o1)c1ccc(Cl)cc1	-0.4%	79.4µM*	-11.4%[59 µM]	32.6%	56.2µM*
COc1ccc(NS(=O)(=O)c2ccc3[nH]c4c(c3c2)CCCCC4)cc1	11.1%	31.6µM*	?	?	2.0%[57.1 µM]
